LMP1 NFkB inh: EBV LMP1-driven NF-kappaB luciferase reporter inhibitors, primary screen, cell-based, luminescence, single point; hit rate 0.69% among 350,000; inhibition, % at 12.5 µM; LMP1-induced NF-kappaB luciferase reporter cells; in the data active = inhibition above about 41%;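 also: 0% = neutral control wells and 100% = reference inhibitor control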
TWEAK Fn14 block: inhibitors of TWEAK-Fn14 signaling, primary screen, luciferase reporter cells, uHTS | TWEAK-stimulated Fn14 reporter cells, luciferase luminescence, 8 h | inhibition, % at 10 µM | hit rate 2% among 360,000 | AID 1159606, 2016; in the data active = inhibition above about 50%
PAX8 inh HTS: inhibitors of PAX8-driven TPO luciferase reporter, primary screen, RMG-I cells, single concentration; SteadyGlo, 24 h; inhibition, % at 12.6 µM; hit rate 1.2% among 360,000; AID 652154, 2013;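 active = mean replicate inhibition at least 60% with every replicate also reaching 60%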;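 also: luciferase light reporting Pax8 driven TPO promoter activity; plate controls were median of neutral control wells for no effect and mitoxantrone controls for full effect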
TROY signal inh: inhibitors of TROY-driven NF-kB signaling, primary screen, Q293 LMP1-TROYcd cells, NF-kB luciferase, uHTS; Q293 LMP1-TROYcd NF-kB luciferase reporter, 4 h; inhibition, % at 10 µM; hit rate 0.98% among 360,000; AID 1347056, 2019;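 active = compounds whose plate-normalised and pattern-corrected inhibition of the luciferase reporter signal at the single screening dose is 50% or more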
LGR2 antag: inhibitors of bursicon-induced LGR2 CRE-luciferase signal, primary screen, cell-based, HEK293, CRE-luciferase reporter, bursicon stimulation; Drosophila bursicon receptor LGR2 (rickets); bursicon-stimulated, 4 h; inhibition, % at 9.99 µM; hit rate 0.35% among 380,000; AID 720647, 2013;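 active = drop in luminescence signal, shown as inhibition above about 50% in the replicate tests, limit read from the data, passing the limit was not always enough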;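 also: agonist challenge used bursicon conditioned medium at about half maximal strength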
EWS-Fli inh: EWS/Fli-driven NR0B1 reporter inhibitors, primary screen, A673 cells, NR0B1 luciferase, luminescence, MLPCN library; viability-normalised; inhibition, % at 12.6 µM; hit rate 0.67% among 350,000;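 active = mean inhibition of at least 50% after viability correction, with every replicate also passing that limit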;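 also: firefly luciferase signal divided by Alamar Blue viability fluorescence both relative to DMSO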
Active calls of the source: *; ! = a repeat was not active. Shown are actives, neighbours in structure and some others; about 3.2% of the full set was active somewhere.

COc1ccc(C(=O)Nc2ccc(CN3C(=O)[C@]4(O[C@H](CC(=O)N5Cc6ccccc6C[C@H]5CO)[C@@H]([Si](C)(C)c5ccc(OC)cc5)[C@@H]4C)c4ccccc43)cc2)cc1 was read as PAX8 inh HTS 92* and EWS-Fli inh -2.
Clc1ccc(-c2cn3cc(Br)ccc3n2)cc1Cl was read as LMP1 NFkB inh -35, TWEAK Fn14 block 58*, PAX8 inh HTS -113, TROY signal inh 28 and EWS-Fli inh 17.
C[C@@H]1CN([C@@H](C)CO)C(=O)c2cccc(NC(=O)C3CCCCC3)c2O[C@@H]1CN(C)C(=O)Nc1ccc(C(F)(F)F)cc1 was read as PAX8 inh HTS 1, LGR2 antag 6 and EWS-Fli inh -4.
For CCCC1=Nc2cc(C(=O)NCCCOC(C)C)ccc2Sc2ccccc21 the results were LMP1 NFkB inh 10, TWEAK Fn14 block 26, PAX8 inh HTS 14 and TROY signal inh 11.
`C[C@@H]1CCCCO[C@H](CN(C)C)[C@@H](C)CN([C@H](C)CO)C(=O)c2cc(NC(=O)c3ccccc3)ccc2O1` gave PAX8 inh HTS -21, LGR2 antag 2 and EWS-Fli inh -8.
CC=Cc1ccc2n(c1=O)C[C@@H]1[C@@H](CO)[C@H](C(=O)NCC3CC3)[C@H]2N1Cc1ccccc1 (mixture of isomers) was read as PAX8 inh HTS 7, LGR2 antag 8 and EWS-Fli inh 7.
Screening CSc1ccc(/C=C/C(=O)Nc2ccccc2)cc1 returned LMP1 NFkB inh 0, TWEAK Fn14 block 72*, PAX8 inh HTS -38, TROY signal inh 42, LGR2 antag 77* and EWS-Fli inh 5.
Screening COC(=O)c1ccc2c(c1)C(NC(C)=O)CCc1cc(OC)c(OC)c(OC)c1-2 (configuration not stated) returned LMP1 NFkB inh 0, TWEAK Fn14 block 13, PAX8 inh HTS 85*, TROY signal inh 1, LGR2 antag -13 and EWS-Fli inh 46.
Cc1cccc(C)c1NC(=O)CN(C)C(=O)c1ccc(-c2cccc(C(F)(F)F)c2)o1 was read as LMP1 NFkB inh 55*, TWEAK Fn14 block -16, PAX8 inh HTS -20, TROY signal inh 1, LGR2 antag -3 and EWS-Fli inh 37.
COc1cc([N+](=O)[O-])cc(/C=N/NC(=O)c2ccc(NC(=O)c3ccc(C)cc3)cc2)c1O was read as LMP1 NFkB inh -5, TWEAK Fn14 block 70*, PAX8 inh HTS 30, TROY signal inh -1, LGR2 antag 28 and EWS-Fli inh 29.
`Cc1ccc(CNC(=O)CSc2nc3ccsc3c(=O)n2Cc2ccccn2)cc1` gave LMP1 NFkB inh -4, TWEAK Fn14 block 0, PAX8 inh HTS -27, TROY signal inh -33, LGR2 antag 12 and EWS-Fli inh -18.
CCC(/C=C1\Sc2ccc(OC)cc2N1CCO)=C\c1sc2ccc(OC)cc2[n+]1CCO was read as LMP1 NFkB inh 46*, TWEAK Fn14 block 19, PAX8 inh HTS 16, TROY signal inh 12, LGR2 antag -18 and EWS-Fli inh 3.
For O=C(Nc1ccccc1)N1CCCCN2[C@@H](CO)[C@H](c3ccc(C#Cc4ccccc4)cc3)[C@@H]2C1 the results were PAX8 inh HTS 72*, LGR2 antag 2 and EWS-Fli inh 34.
For O=C(Nc1ccccc1)Nc1cc(Cl)cc(Cl)c1 the results were LMP1 NFkB inh -4, TWEAK Fn14 block 41 and TROY signal inh 51*.
Screening O=C(N/N=C/c1ccc(O)cc1)Nc1cccc2nsnc12 returned LMP1 NFkB inh -10, TWEAK Fn14 block 63*, PAX8 inh HTS -2, TROY signal inh 37, LGR2 antag 4 and EWS-Fli inh -8.
`O=C(Nc1cc(F)ccc1F)N1CC(=O)N2[C@@H](CO)[C@H](c3ccc(C#CC4CCCC4)cc3)[C@@H]2C1` gave PAX8 inh HTS 30 and LGR2 antag 6.
Screening COc1ccc(CCNC(=O)CSc2ccccc2)cc1OC returned LMP1 NFkB inh 8, TWEAK Fn14 block -2, PAX8 inh HTS 7, TROY signal inh -2, LGR2 antag -3 and EWS-Fli inh -4.
C[C@H](CO)N1C[C@H](C)[C@H](CN(C)Cc2ccc(O)cc2)OCc2cn(nn2)CCCC1=O was read as LGR2 antag -4 and EWS-Fli inh 0.
CC(=O)Nc1ccc(-c2ccnc3c2CC(C)(C(=O)NCc2ccco2)O3)cc1 (configuration not stated) was read as TWEAK Fn14 block 19, PAX8 inh HTS 40, TROY signal inh 22, LGR2 antag 10 and EWS-Fli inh 54*.
For COc1ccc(N2C(=O)Cc3ccccc3C2=O)cc1 the results were LMP1 NFkB inh 4, TWEAK Fn14 block -8, PAX8 inh HTS -2, TROY signal inh -14, LGR2 antag 4 and EWS-Fli inh 8.
Screening Cc1cccc(S(=O)(=O)N2[C@@H]3CNC[C@H]2C3c2ccc(-c3ccccc3C)cc2)c1 (some centres not stated) returned PAX8 inh HTS 11, LGR2 antag -7 and EWS-Fli inh 59*!.
Screening O=C(Nc1cccc(F)c1)N1C[C@@H]2[C@H](c3ccccc31)[C@H](CO)N2C(=O)c1ccccn1 returned PAX8 inh HTS -12, LGR2 antag -12 and EWS-Fli inh -10.
Cc1ccc(Cl)cc1N1CCN(C(=O)CN(C2CCCCC2)S(C)(=O)=O)CC1 was read as LMP1 NFkB inh 3, TWEAK Fn14 block 27, PAX8 inh HTS 4 and TROY signal inh 21.
Screening CN(C)CCCN1c2ccccc2Sc2ccc3ccccc3c21 returned LMP1 NFkB inh 4, TWEAK Fn14 block 2, PAX8 inh HTS 0, TROY signal inh 6, LGR2 antag 14 and EWS-Fli inh 4.
For CC(=O)N1[C@H](CO)[C@@H](c2ccccc2)[C@@H]1CN(C)C(=O)CN1CCOCC1 the results were PAX8 inh HTS -1, LGR2 antag 1 and EWS-Fli inh -5.
`COc1ccc(-c2c(C)nc3c(-c4ccc(F)cc4)cnn3c2N)cc1` gave LMP1 NFkB inh -16, TWEAK Fn14 block 46, PAX8 inh HTS -247, TROY signal inh 55*, LGR2 antag -74 and EWS-Fli inh -139.
Cc1sc2ncnc(NCC3COc4ccccc4O3)c2c1C (configuration not stated) was read as LMP1 NFkB inh 49*, TWEAK Fn14 block 57*, PAX8 inh HTS 22, TROY signal inh 41 and LGR2 antag 12.
Screening CC[C@@H](C)C(C(=O)N1CCN(C(=O)OC(C)(C)C)CC1)n1cc(-c2cn([C@@H](C)C(=O)N3CCN(C(=O)OC(C)(C)C)CC3)nn2)nn1 (some centres not stated) returned LMP1 NFkB inh 1, TWEAK Fn14 block -22, PAX8 inh HTS -6, TROY signal inh 55* and EWS-Fli inh 0.

Screens deposited in PubChem by several laboratories.
